{"source": "PubChem BioAssay AID1159580", "about": "(chemical genetic matrix, 2015)", "experiment": "chemical genetic growth profiling, strain panel (AID 1159580);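 note: tested at 20 µM; growth read once vehicle control cultures reached saturation at 30 °C; 1 = growth at the plate median or of vehicle wells; lower values mean less growth of the strain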", "details": "growth OD", "note": "The campaign covered roughly 5,500 compounds. About 2,000 (36%) were called active. Roughly 18% stayed inconclusive and do not appear here. Some of the results follow. Unmarked numbers belong to inactive results. Cut-off read from the data, not from the text of the source: active = normalized growth mostly below about 0.91 (no sharp cut-off); inconclusive = no clear call, values can overlap the other calls; inactive = mostly above about 0.92.", "data": [{"smiles": "O=c1cc(-c2ccccc2)oc2cc(O)c(O)c(O)c12", "values": [{"measurement": "normalized growth", "setting": "S. cerevisiae deletion strains, locus YKL009W, strain mrt4, stronger effect = lower value", "result": 0.97}, {"measurement": "normalized growth", "setting": "S. cerevisiae deletion strains, locus YKL068W, stronger effect = lower value", "result": "0.855 (active)"}, {"measurement": "normalized growth", "setting": "S. cerevisiae deletion strains, locus YKL085W, strain MDH1 (second series), stronger effect = lower value", "result": "0.84 (active)"}, {"measurement": "normalized growth", "setting": "S. cerevisiae deletion strains, locus YKL085W, strain MDH1, stronger effect = lower value", "result": "0.84 (active)"}, {"measurement": "normalized growth", "setting": "S. cerevisiae deletion strains, locus YKL160W, strain elf1, stronger effect = lower value", "result": "0.701 (active)"}, {"measurement": "normalized growth", "setting": "S. cerevisiae deletion strains, locus YKL190W, strain CNB1, stronger effect = lower value", "result": "0.429 (active)"}, {"measurement": "normalized growth", "setting": "S. cerevisiae deletion strains, locus YKR001C, strain vps1, stronger effect = lower value", "result": "0.376 (active)"}, {"measurement": "normalized growth", "setting": "S. cerevisiae deletion strains, locus YKR026C, strain gcn3, stronger effect = lower value", "result": "0.572 (active)"}, {"measurement": "normalized growth", "setting": "S. cerevisiae deletion strains, locus YKR091W, strain srl3, stronger effect = lower value", "result": "0.763 (active)"}, {"measurement": "normalized growth", "setting": "S. cerevisiae deletion strains, locus YLL001W, strain dnm1, stronger effect = lower value", "result": "0.482 (active)"}, {"measurement": "normalized growth", "setting": "S. cerevisiae deletion strains, locus YLL026W, stronger effect = lower value", "result": "0.57 (active)"}, {"measurement": "normalized growth", "setting": "S. cerevisiae deletion strains, locus YLL041C, strain sdh2, stronger effect = lower value", "result": "0.649 (active)"}, {"measurement": "normalized growth", "setting": "S. cerevisiae deletion strains, locus YLR027C, strain aat2, stronger effect = lower value", "result": "0.575 (active)"}, {"measurement": "normalized growth", "setting": "S. cerevisiae deletion strains, locus YLR039C, strain RIC1, stronger effect = lower value", "result": "0.154 (active)"}, {"measurement": "normalized growth", "setting": "S. cerevisiae deletion strains, locus YLR058C, strain SHM2, stronger effect = lower value", "result": "0.0829 (active)"}, {"measurement": "normalized growth", "setting": "S. cerevisiae deletion strains, locus YLR102C, strain apc9, stronger effect = lower value", "result": "0.857 (active)"}, {"measurement": "normalized growth", "setting": "S. cerevisiae deletion strains, locus YLR113W, strain HOG1, stronger effect = lower value", "result": "0.575 (active)"}, {"measurement": "normalized growth", "setting": "S. cerevisiae deletion strains, locus YLR221C, strain rsa3, stronger effect = lower value", "result": "0.521 (active)"}, {"measurement": "normalized growth", "setting": "S. cerevisiae deletion strains, locus YLR258W, strain gsy2, stronger effect = lower value", "result": "0.576 (active)"}, {"measurement": "normalized growth", "setting": "S. cerevisiae deletion strains, locus YLR262C, strain YPT6 (second series), stronger effect = lower value", "result": "0.303 (active)"}, {"measurement": "normalized growth", "setting": "S. cerevisiae deletion strains, locus YLR262C, strain YPT6, stronger effect = lower value", "result": "0.375 (active)"}, {"measurement": "normalized growth", "setting": "S. cerevisiae deletion strains, locus YLR268W, strain sec22, stronger effect = lower value", "result": "0.176 (active)"}, {"measurement": "normalized growth", "setting": "S. cerevisiae deletion strains, locus YLR320W, strain mms22, stronger effect = lower value", "result": "0.418 (active)"}, {"measurement": "normalized growth", "setting": "S. cerevisiae deletion strains, locus YLR330W, strain CHS5, stronger effect = lower value", "result": "0.543 (active)"}, {"measurement": "normalized growth", "setting": "S. cerevisiae deletion strains, locus YLR342W, strain FKS1 (second series), stronger effect = lower value", "result": "0.345 (active)"}, {"measurement": "normalized growth", "setting": "S. cerevisiae deletion strains, locus YLR342W, strain FKS1, stronger effect = lower value", "result": "0.364 (active)"}, {"measurement": "normalized growth", "setting": "S. cerevisiae deletion strains, locus YLR357W, strain rsc2, stronger effect = lower value", "result": "0.474 (active)"}, {"measurement": "normalized growth", "setting": "S. cerevisiae deletion strains, locus YLR370C, strain arc18, stronger effect = lower value", "result": "0.427 (active)"}, {"measurement": "normalized growth", "setting": "S. cerevisiae deletion strains, locus YLR371W, strain rom2, stronger effect = lower value", "result": "0.588 (active)"}, {"measurement": "normalized growth", "setting": "S. cerevisiae deletion strains, locus YLR384C, strain iki3, stronger effect = lower value", "result": "0.327 (active)"}, {"measurement": "normalized growth", "setting": "S. cerevisiae deletion strains, locus YLR418C, strain cdc73, stronger effect = lower value", "result": "0.303 (active)"}, {"measurement": "normalized growth", "setting": "S. cerevisiae deletion strains, locus YML016C, strain PPZ1, stronger effect = lower value", "result": "0.399 (active)"}, {"measurement": "normalized growth", "setting": "S. cerevisiae deletion strains, locus YML032C, strain rad52, stronger effect = lower value", "result": "0.165 (active)"}, {"measurement": "normalized growth", "setting": "S. cerevisiae deletion strains, locus YML120C, strain ndi1, stronger effect = lower value", "result": "0.14 (active)"}, {"measurement": "normalized growth", "setting": "S. cerevisiae deletion strains, locus YML124C, strain tub3, stronger effect = lower value", "result": "0.424 (active)"}, {"measurement": "normalized growth", "setting": "S. cerevisiae deletion strains, locus YMR058W, strain fet3, stronger effect = lower value", "result": "0.223 (active)"}, {"measurement": "normalized growth", "setting": "S. cerevisiae deletion strains, locus YMR078C, strain ctf18, stronger effect = lower value", "result": "0.547 (active)"}, {"measurement": "normalized growth", "setting": "S. cerevisiae deletion strains, locus YMR125W, strain sto1, stronger effect = lower value", "result": "0.802 (active)"}, {"measurement": "normalized growth", "setting": "S. cerevisiae deletion strains, locus YMR129W, stronger effect = lower value", "result": "0.568 (active)"}, {"measurement": "normalized growth", "setting": "S. cerevisiae deletion strains, locus YMR205C, strain PFK2, stronger effect = lower value", "result": "0.294 (active)"}, {"measurement": "normalized growth", "setting": "S. cerevisiae deletion strains, locus YMR223W, strain ubp8, stronger effect = lower value", "result": "0.464 (active)"}, {"measurement": "normalized growth", "setting": "S. cerevisiae deletion strains, locus YMR231W, strain pep5, stronger effect = lower value", "result": "0.398 (active)"}, {"measurement": "normalized growth", "setting": "S. cerevisiae deletion strains, locus YMR263W, strain SAP30, stronger effect = lower value", "result": "0.207 (active)"}, {"measurement": "normalized growth", "setting": "S. cerevisiae deletion strains, locus YMR307W, strain GAS1, stronger effect = lower value", "result": "0.456 (active)"}, {"measurement": "normalized growth", "setting": "S. cerevisiae deletion strains, locus YNL067W, strain RPL9B, stronger effect = lower value", "result": "0.401 (active)"}, {"measurement": "normalized growth", "setting": "S. cerevisiae deletion strains, locus YNL071W, strain lat1, stronger effect = lower value", "result": "0.675 (active)"}, {"measurement": "normalized growth", "setting": "S. cerevisiae deletion strains, locus YNL128W, strain TEP1, stronger effect = lower value", "result": "0.387 (active)"}, {"measurement": "normalized growth", "setting": "S. cerevisiae deletion strains, locus YNL153C, strain GIM3, stronger effect = lower value", "result": "0.215 (active)"}, {"measurement": "normalized growth", "setting": "S. cerevisiae deletion strains, locus YNL183C, strain NPR1, stronger effect = lower value", "result": "0.634 (active)"}, {"measurement": "normalized growth", "setting": "S. cerevisiae deletion strains, locus YNL209W, strain ssb2, stronger effect = lower value", "result": "0.185 (active)"}, {"measurement": "normalized growth", "setting": "S. cerevisiae deletion strains, locus YNL233W, strain BNI4, stronger effect = lower value", "result": "0.502 (active)"}, {"measurement": "normalized growth", "setting": "S. cerevisiae deletion strains, locus YNL248C, strain rpa49, stronger effect = lower value", "result": "0.633 (active)"}, {"measurement": "normalized growth", "setting": "S. cerevisiae deletion strains, locus YNL250W, strain rad50, stronger effect = lower value", "result": "0.76 (active)"}, {"measurement": "normalized growth", "setting": "S. cerevisiae deletion strains, locus YNL271C, strain bni1, stronger effect = lower value", "result": "0.774 (active)"}, {"measurement": "normalized growth", "setting": "S. cerevisiae deletion strains, locus YNL298W, strain CLA4, stronger effect = lower value", "result": "0.756 (active)"}, {"measurement": "normalized growth", "setting": "S. cerevisiae deletion strains, locus YNL307C, strain MCK1, stronger effect = lower value", "result": "0.517 (active)"}, {"measurement": "normalized growth", "setting": "S. cerevisiae deletion strains, locus YNL322C, strain KRE1 (second series), stronger effect = lower value", "result": "0.187 (active)"}, {"measurement": "normalized growth", "setting": "S. cerevisiae deletion strains, locus YNL322C, strain KRE1, stronger effect = lower value", "result": "0.241 (active)"}, {"measurement": "normalized growth", "setting": "S. cerevisiae deletion strains, locus YNR049C, strain mso1, stronger effect = lower value", "result": "0.714 (active)"}, {"measurement": "normalized growth", "setting": "S. cerevisiae deletion strains, locus YNR052C, strain pop2, stronger effect = lower value", "result": "0.122 (active)"}, {"measurement": "normalized growth", "setting": "S. cerevisiae deletion strains, locus YOL006C, strain TOP1, stronger effect = lower value", "result": "0.136 (active)"}, {"measurement": "normalized growth", "setting": "S. cerevisiae deletion strains, locus YOL012C, strain htz1", "result": 0.269}, {"measurement": "normalized growth", "setting": "S. cerevisiae deletion strains, locus YOL147C, strain pex11, stronger effect = lower value", "result": "0.187 (active)"}, {"measurement": "normalized growth", "setting": "S. cerevisiae deletion strains, locus YOR001W, strain rrp6, stronger effect = lower value", "result": "0.325 (active)"}, {"measurement": "normalized growth", "setting": "S. cerevisiae deletion strains, locus YOR061W, strain CKA2, stronger effect = lower value", "result": "0.545 (active)"}, {"measurement": "normalized growth", "setting": "S. cerevisiae deletion strains, locus YOR069W, strain VPS5, stronger effect = lower value", "result": "0.617 (active)"}, {"measurement": "normalized growth", "setting": "S. cerevisiae deletion strains, locus YOR070C, strain gyp1, stronger effect = lower value", "result": "0.782 (active)"}, {"measurement": "normalized growth", "setting": "S. cerevisiae deletion strains, locus YOR080W, strain dia2, stronger effect = lower value", "result": "0.105 (active)"}, {"measurement": "normalized growth", "setting": "S. cerevisiae deletion strains, locus YOR083W, strain WHI5, stronger effect = lower value", "result": "0.618 (active)"}, {"measurement": "normalized growth", "setting": "S. cerevisiae deletion strains, locus YOR106W, strain vam3, stronger effect = lower value", "result": "0.221 (active)"}, {"measurement": "normalized growth", "setting": "S. cerevisiae deletion strains, locus YOR136W, strain idh2, stronger effect = lower value", "result": "0.557 (active)"}, {"measurement": "normalized growth", "setting": "S. cerevisiae deletion strains, locus YOR144C, strain elg1, stronger effect = lower value", "result": "0.202 (active)"}, {"measurement": "normalized growth", "setting": "S. cerevisiae deletion strains, locus YOR184W, strain ser1, stronger effect = lower value", "result": "0.314 (active)"}, {"measurement": "normalized growth", "setting": "S. cerevisiae deletion strains, locus YOR231W, strain MKK1, stronger effect = lower value", "result": "0.68 (active)"}, {"measurement": "normalized growth", "setting": "S. cerevisiae deletion strains, locus YOR265W, strain rbl2, stronger effect = lower value", "result": "0.507 (active)"}, {"measurement": "normalized growth", "setting": "S. cerevisiae deletion strains, locus YOR270C, strain vph1, stronger effect = lower value", "result": "0.169 (active)"}, {"measurement": "normalized growth", "setting": "S. cerevisiae deletion strains, locus YOR290C, strain snf2, stronger effect = lower value", "result": "0.0825 (active)"}, {"measurement": "normalized growth", "setting": "S. cerevisiae deletion strains, locus YOR316C, strain cot1, stronger effect = lower value", "result": "0.738 (active)"}, {"measurement": "normalized growth", "setting": "S. cerevisiae deletion strains, locus YPL051W, strain arl3, stronger effect = lower value", "result": "0.328 (active)"}, {"measurement": "normalized growth", "setting": "S. cerevisiae deletion strains, locus YPL055C, strain LGE1, stronger effect = lower value", "result": "0.443 (active)"}, {"measurement": "normalized growth", "setting": "S. cerevisiae deletion strains, locus YPL078C, strain atp4, stronger effect = lower value", "result": "0.144 (active)"}, {"measurement": "normalized growth", "setting": "S. cerevisiae deletion strains, locus YPL106C, strain sse1, stronger effect = lower value", "result": "0.582 (active)"}, {"measurement": "normalized growth", "setting": "S. cerevisiae deletion strains, locus YPL240C, strain hsp82, stronger effect = lower value", "result": "0.671 (active)"}, {"measurement": "normalized growth", "setting": "S. cerevisiae deletion strains, locus YPL241C, strain CIN2, stronger effect = lower value", "result": "0.57 (active)"}, {"measurement": "normalized growth", "setting": "S. cerevisiae deletion strains, locus YPL256C, strain CLN2, stronger effect = lower value", "result": "0.693 (active)"}, {"measurement": "normalized growth", "setting": "S. cerevisiae deletion strains, locus YPR119W, strain clb2, stronger effect = lower value", "result": "0.802 (active)"}, {"measurement": "normalized growth", "setting": "S. cerevisiae deletion strains, locus YPR141C, strain kar3, stronger effect = lower value", "result": "0.849 (active)"}, {"measurement": "normalized growth", "setting": "S. cerevisiae deletion strains, locus YPR163C, strain tif3, stronger effect = lower value", "result": "0.659 (active)"}, {"measurement": "normalized growth", "setting": "S. cerevisiae deletion strains, locus YPR167C, strain met16, stronger effect = lower value", "result": "0.564 (active)"}, {"measurement": "normalized growth", "setting": "S. cerevisiae deletion strains, strain wtn01, stronger effect = lower value", "result": "0.349 (active)"}, {"measurement": "normalized growth", "setting": "S. cerevisiae strains, strain wild type, stronger effect = lower value", "result": "0.268 (active)"}]}]}
